CYP2C19 inhib = inhibitors of human CYP2C19. inhibition, % at 5 µM. actives 21% (n = 96,000). AID 778. CYP2C19 Supersomes, luciferin-H EGE luminescence, 30 min. P33261;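 active = CYP2C19 inhibition above a set limit at 5 µM in the primary screen, cut at about 50% in these data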
CYP2C9 act = activators of human CYP2C9; AID 1024; actives 1.4% (n = 96,000); activation factor at 5 µM; P11712; recombinant CYP2C9, luciferin-H conversion, luminescence; stronger effect = higher value; factor 1 = untreated enzyme, 0 = blocked;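 active = activation factor of 2 or more for CYP2C9 at a 5 µM dose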
Cav32 inh = inhibitors of human Cav3.2 T-type calcium channel; B-score at 10 µM; Cav3.2-expressing cells, Fluo-4 calcium fluorescence FDSS; stronger effect = lower value; O95180; actives 4% (n = 100,000);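 active = single-dose well whose peak fluorescence ratio is a statistical outlier from its plate by either plate-standardised score or position-corrected B-score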
Target sequence (O95180 whole entry, looked up): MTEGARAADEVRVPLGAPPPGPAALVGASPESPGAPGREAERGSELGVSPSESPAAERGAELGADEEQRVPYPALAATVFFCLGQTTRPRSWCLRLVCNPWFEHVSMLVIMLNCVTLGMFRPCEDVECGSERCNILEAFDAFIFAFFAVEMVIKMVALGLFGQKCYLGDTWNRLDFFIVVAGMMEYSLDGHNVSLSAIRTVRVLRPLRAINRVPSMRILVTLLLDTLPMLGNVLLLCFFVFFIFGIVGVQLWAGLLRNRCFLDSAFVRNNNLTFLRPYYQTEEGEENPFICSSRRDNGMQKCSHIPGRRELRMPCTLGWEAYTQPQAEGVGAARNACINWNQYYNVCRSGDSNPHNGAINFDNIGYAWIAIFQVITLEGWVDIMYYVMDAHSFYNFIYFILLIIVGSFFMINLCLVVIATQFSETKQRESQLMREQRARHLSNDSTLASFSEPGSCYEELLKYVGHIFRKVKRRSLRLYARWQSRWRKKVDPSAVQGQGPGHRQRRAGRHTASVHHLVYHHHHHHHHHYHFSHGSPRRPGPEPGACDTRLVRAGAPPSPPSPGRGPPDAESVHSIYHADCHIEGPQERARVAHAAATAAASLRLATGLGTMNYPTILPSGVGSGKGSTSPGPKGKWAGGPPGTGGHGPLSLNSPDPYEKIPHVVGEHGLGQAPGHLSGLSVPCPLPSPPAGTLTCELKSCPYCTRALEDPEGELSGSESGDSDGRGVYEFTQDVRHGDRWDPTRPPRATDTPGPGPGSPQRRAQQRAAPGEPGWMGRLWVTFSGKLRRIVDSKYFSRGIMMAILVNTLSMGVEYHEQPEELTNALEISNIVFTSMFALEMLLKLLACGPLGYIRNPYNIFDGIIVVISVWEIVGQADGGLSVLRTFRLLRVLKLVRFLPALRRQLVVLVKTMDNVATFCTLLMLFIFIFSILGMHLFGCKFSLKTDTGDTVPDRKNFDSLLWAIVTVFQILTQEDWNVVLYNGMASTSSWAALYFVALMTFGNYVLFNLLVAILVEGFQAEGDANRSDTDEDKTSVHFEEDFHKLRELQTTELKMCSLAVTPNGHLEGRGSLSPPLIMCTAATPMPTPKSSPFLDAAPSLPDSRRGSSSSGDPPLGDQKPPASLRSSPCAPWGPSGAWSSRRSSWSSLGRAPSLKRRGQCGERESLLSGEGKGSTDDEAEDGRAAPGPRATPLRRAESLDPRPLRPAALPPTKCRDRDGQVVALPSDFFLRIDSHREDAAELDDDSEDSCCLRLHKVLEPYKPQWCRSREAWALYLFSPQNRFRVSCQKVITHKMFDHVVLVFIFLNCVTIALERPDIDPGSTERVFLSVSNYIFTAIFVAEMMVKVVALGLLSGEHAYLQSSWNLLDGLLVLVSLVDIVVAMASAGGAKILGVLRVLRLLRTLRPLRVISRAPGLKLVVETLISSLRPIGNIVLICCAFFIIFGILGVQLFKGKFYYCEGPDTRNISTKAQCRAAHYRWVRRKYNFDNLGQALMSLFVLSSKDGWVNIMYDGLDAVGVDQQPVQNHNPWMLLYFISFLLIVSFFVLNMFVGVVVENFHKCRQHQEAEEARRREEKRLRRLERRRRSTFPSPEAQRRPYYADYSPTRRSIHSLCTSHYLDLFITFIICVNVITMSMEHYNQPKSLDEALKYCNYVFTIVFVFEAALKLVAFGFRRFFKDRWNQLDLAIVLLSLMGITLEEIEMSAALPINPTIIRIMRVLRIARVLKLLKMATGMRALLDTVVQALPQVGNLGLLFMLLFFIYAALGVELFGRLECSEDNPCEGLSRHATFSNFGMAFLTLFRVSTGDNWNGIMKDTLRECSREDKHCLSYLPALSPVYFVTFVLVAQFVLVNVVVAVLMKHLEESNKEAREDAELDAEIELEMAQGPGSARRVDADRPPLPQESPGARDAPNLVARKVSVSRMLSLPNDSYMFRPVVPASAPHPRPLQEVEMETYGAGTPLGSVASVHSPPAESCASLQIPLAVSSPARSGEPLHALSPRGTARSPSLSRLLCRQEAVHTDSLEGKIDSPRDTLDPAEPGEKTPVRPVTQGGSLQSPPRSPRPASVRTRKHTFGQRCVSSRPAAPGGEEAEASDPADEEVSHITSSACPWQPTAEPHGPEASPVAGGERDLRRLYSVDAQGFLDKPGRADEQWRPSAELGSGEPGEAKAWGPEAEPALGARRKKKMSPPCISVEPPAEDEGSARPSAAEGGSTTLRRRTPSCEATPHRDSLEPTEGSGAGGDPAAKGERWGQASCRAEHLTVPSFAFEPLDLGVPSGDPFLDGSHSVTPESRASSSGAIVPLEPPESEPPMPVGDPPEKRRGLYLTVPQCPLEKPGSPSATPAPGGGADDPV
CYP2C9 inh = blocks human cytochrome P450 2C9. P11712. CYP2C9 Supersomes, luciferin-H conversion, luminescence. inhibition, % at 5 µM. actives 20% (n = 96,000). AID 777;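 active = blocking of liver enzyme CYP2C9 beyond about 50% at 5 µM, limit read from the data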
CYP2C19 activ = cytochrome P450 2C19 (human) activation | activation factor at 5 µM | 96,000 tested, under 10 active | AID 1025 | recombinant CYP2C19, luciferin-H EGE luminescence; stronger effect = higher value; 0 = fully inhibited enzyme, 1 = untreated enzyme | P33261;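 active = activation factor of at least 2 at 5 µM in the primary screen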
Large screens that a line does not name were inactive. In the library only some 27% were active in any assay of this set; here they are far more common.

CSc1nnc(Cn2c(=O)sc3ccccc32)n1-c1ccccc1	CYP2C19 inhib 53
CCOc1ccc(NC(=O)C(=O)NCCCn2ccnc2)cc1	CYP2C19 inhib 72.8, CYP2C9 inh 60.2
CCOC(=O)C1=C(C)OC(N)=C(C#N)C1c1c(C)nn(-c2ccccc2)c1Cl (configuration not stated)	CYP2C19 inhib 83, Cav32 inh -9.2, CYP2C9 inh 74
O=C(COc1ccc(Cl)cc1)N1CCCCC1	none
CCCCCCC1C(C#N)=C(N)OC2=C1C(=O)CCC2 (configuration not stated)	CYP2C19 inhib 73, CYP2C9 inh 75
COc1cccc(NC(=O)CSc2nncn2-c2ccccn2)c1	CYP2C19 inhib 62
O=C(Cc1ccc(-n2cnnn2)cc1)NC12CC3CC(CC(C3)C1)C2	none
O=C(CSc1ncn[nH]1)Nc1ccc(S(=O)(=O)N2CCCC2)cc1	CYP2C9 inh 61
COc1ccc(-c2cc(C(=O)OCC(=O)N3CCCC3)c3ccccc3n2)cc1	CYP2C19 inhib 50.1, CYP2C9 inh 77.8
Cc1c(CN(C)CCc2ccccc2)c(=O)n(-c2ccccc2)n1C	none
CCOc1ccc(NC(=O)CN(C)c2nnnn2-c2ccccc2)cc1OCC	CYP2C19 inhib 72
Cc1cc(C)n(-c2ccc(C(=O)NC(C)C)cc2)n1	none
COCCNC(=O)c1c(N)n(/N=C/c2cccs2)c2nc3ccccc3nc12	CYP2C9 inh 61
CC(C)Oc1ccc(C(=O)N2CCCC2C(=O)O)cc1 (configuration not stated)	none
CCOc1ccc(N2CC(C(=O)Oc3ccccc3)CC2=O)cc1 (configuration not stated)	none (no result: CYP2C19 inhib, CYP2C9 act, CYP2C9 inh, CYP2C19 activ)
O=C(C1CCCCC1)N(Cc1nc2sc3c(c2c(=O)[nH]1)CCCC3)Cc1cccs1	CYP2C9 inh 62
O=C(NCc1ccco1)c1cc2sccc2n1Cc1ccccc1	Cav32 inh -5.61 (no result: CYP2C19 inhib, CYP2C9 act, CYP2C9 inh, CYP2C19 activ)
CCCCCCCCS(=O)c1sc2nc3c(cc2c1N)CCCC3 (configuration not stated)	Cav32 inh -4.8 (no result: CYP2C19 inhib, CYP2C9 act, CYP2C9 inh, CYP2C19 activ)
COc1ccc(C2C(C(=O)Nc3cc(C)on3)c3ccccc3C(=O)N2C)cc1 (configuration not stated)	CYP2C9 inh 69
COc1ccc2cc(CCNC(=O)c3ccc(Br)o3)c(=O)[nH]c2c1	CYP2C19 inhib 50.8 (no result: Cav32 inh)
COc1ccc(C2C(C(=O)Nc3cccnc3)=C(C)Nc3nc(-c4cccs4)nn32)cc1OC (configuration not stated)	none
O=C(CCc1ccccc1)Nc1ccc2c(c1)OCCO2	none
O=C(NC1CCCCC1)C1CCN(S(=O)(=O)N2CCOCC2)CC1	none
O=S(=O)(NC1CC2CCC1C2)c1ccc(Br)s1 (configuration not stated)	CYP2C19 inhib 64.1, Cav32 inh -4.87, CYP2C9 inh 83.6
c1cncc(-c2csc(NCc3ccco3)n2)c1	CYP2C19 inhib 86, CYP2C9 inh 74
CCOc1cc2[nH]c(=O)n(CCC(=O)NCCc3ccccc3)c(=O)c2cc1OCC	none
Cc1ccc2c(CC(=O)OC(C)C(=O)NCc3ccc4c(c3)OCO4)coc2c1 (configuration not stated)	CYP2C19 inhib 53, Cav32 inh -5.1, CYP2C9 inh 94
O=C(COc1ccc2ccccc2c1)NC1=NCCS1	CYP2C19 inhib 64.8
CCN(CC)CC(=O)c1c[nH]c2ccccc12	none
O=C(OCc1cnc(Cl)s1)c1cccc(Cl)c1Cl	CYP2C19 inhib 92
COc1ccccc1NS(=O)(=O)c1ccc(NC(=O)c2nc3nc(C)cc(C(F)F)n3n2)cc1	CYP2C9 inh 61.1
CCOC(=O)CC1=C(C(=O)OCC)C(c2cc(OC)c(OC)cc2OC)C(C#N)=C(N)O1 (configuration not stated)	none
COC(=O)c1ccccc1NC(=O)CSc1nnc(-c2cccnc2)n1C	none (no result: CYP2C19 inhib, CYP2C9 act, CYP2C9 inh, CYP2C19 activ)
O=C(NCCCn1ccnc1)c1noc2c1CCCC2	CYP2C19 inhib 69, CYP2C9 inh 85
COC(=O)C1C(=O)c2c([nH]c(C(=O)OC3CCCC3C)c2C)CC1C (configuration not stated)	CYP2C9 inh 56
O=C(NC1CCCCC1)C(c1cccs1)N(C(=O)Cc1c[nH]c2ccccc12)c1ccc(F)cc1 (configuration not stated)	CYP2C19 inhib 68
Cc1ccc(S(=O)(=O)N2CCCN(S(=O)(=O)c3ccc4ccccc4c3)CC2)cc1	none (no result: CYP2C19 inhib, CYP2C9 act, CYP2C9 inh, CYP2C19 activ)
c1ccc2c(c1)NC1(CCCCC1)n1c-2nc2ccccc21	none
CCN1C(=O)c2cccc3c(NC(=O)C4CCCCC4)ccc1c23	none
CCOC(=O)N1CCN(C(=O)CN2C(=O)CC(C)(C)S(=O)(=O)c3ccccc32)CC1	CYP2C19 inhib 55
CCOc1ccc(N(CC(=O)NC2CCCC2)S(=O)(=O)c2c(C)noc2C)cc1	none

From PubChem BioAssay
